Source: PubChem BioAssay
An excerpt weighted towards active compounds, which were near 3.4% of everything screened.
TEAD-YAP block = TEAD-YAP interaction inhibition, primary screen, TEAD-YAP interaction inhibitor project, luminescence, HEK-TIYL cells; TEAD-Gal4/YAP UAS-luciferase luminescence; inhibition, % at 9.12 µM; 1.4% of 640,000 active; AID 1259422, 2018; in the data active = inhibition above about 32%
GPR151 activ = activators of human GPR151, primary screen, cell-based, PathHunter beta-arrestin, luminescence; G-protein coupled receptor 151 (Homo sapiens), Q8TDV0; PathHunter beta-arrestin GPR151 cells; activation, % at 11.2 µM; 1% of 650,000 active; AID 1508602, 2020; in the data active = activation above about 4.9%
FBW7 act = FBW7 E3 ligase activators, primary screen, biochemical, AlphaScreen, human; normalized activity (activation), % at 26.1 µM; F-box/WD repeat-containing protein 7 (Homo sapiens), Q969H0; AlphaScreen FBW7–phospho-cyclin E peptide binding, activator screen; 0.13% of 650,000 active; AID 1259310, 2017; in the data active = normalized activity above about 1.9%;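 note: purified mutant Fbw7 with reduced substrate affinity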
MITF primary = MITF inhibitors, primary screen, biochemical, AlphaScreen, human; Microphthalmia-associated transcription factor (Homo sapiens), O75030; AlphaScreen MITF homodimerization, bead proximity signal; inhibition, % at 2.6 µM; 0.91% of 650,000 active; AID 1259374, 2018; in the data active = inhibition above about 50%
Target sequence (O75030 whole entry, looked up): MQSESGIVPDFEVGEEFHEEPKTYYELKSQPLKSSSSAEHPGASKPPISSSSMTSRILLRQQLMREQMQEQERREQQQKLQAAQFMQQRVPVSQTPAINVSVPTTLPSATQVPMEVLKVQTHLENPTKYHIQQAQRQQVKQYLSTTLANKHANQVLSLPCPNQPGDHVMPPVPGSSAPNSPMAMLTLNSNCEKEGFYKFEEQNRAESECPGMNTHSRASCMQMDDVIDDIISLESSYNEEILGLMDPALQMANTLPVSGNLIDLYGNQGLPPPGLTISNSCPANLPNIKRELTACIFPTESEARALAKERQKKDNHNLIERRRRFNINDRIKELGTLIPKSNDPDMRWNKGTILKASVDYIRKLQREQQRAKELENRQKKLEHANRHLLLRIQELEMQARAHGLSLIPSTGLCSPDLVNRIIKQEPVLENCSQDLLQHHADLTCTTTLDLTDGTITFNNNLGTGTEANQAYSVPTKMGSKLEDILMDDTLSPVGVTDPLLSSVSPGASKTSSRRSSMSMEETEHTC
Hits are given with their value; – = inactive; · = no result shown; ! = not confirmed by another sample.

SMILES	TEAD-YAP block	GPR151 activ	FBW7 act	MITF primary
CC1(C)CC(N2CCCC2)=CC(=[N+]2CCCCC2)C1	70	–	–	–
CCCCCCCCCCCCCCCCCC(=O)OCC	·	–	·	–
c1ccc(CSc2nn3cnnc3s2)cc1	58	–	–	–
O=C(NCc1ccc(Cl)cc1)c1ccc(Cn2nnc3ccsc3c2=O)cc1	–	–	–	–
CCOC(=O)N1CCN(c2nc(CN3CCCC(C)C3)nc3c(C)cccc23)CC1 (stereo not drawn)	–	–	–	–
Cc1cc(C)c2[nH]c(=O)c(CN(CCCO)C(=O)N3CCOCC3)cc2c1	–	–	–	–
C/C1=C2N=C(/C=C3N=C(/C(C)=C4\NC(C(CC(N)=O)C4(C)CCC(=O)NCC(C)OP(=O)(O)OC4C(CO)OC(n5cnc6cc(C)c(C)cc65)C4O)C4(C)N=C1C(CCC(N)=O)C4(C)CC(N)=O)C(CCC(N)=O)C\3(C)C)C(CCC(N)=O)C/2(C)CC(N)=O (stereo not drawn)	33	–	–	–
CCNc1nc(NCCN2CCOCC2)c2ncn(-c3ccccc3)c2n1	–	–	–	–
Cc1ccccc1OC(C)C(=O)NC1CCCCC1 (stereo not drawn)	–	–	–	–
O=C(Cc1ccccc1)Nn1c(SCC(=O)c2ccc(F)cc2)nc2ccccc2c1=O	–	–	–	–
O=c1c(O)c(-c2ccccc2)oc2cc(O)cc(O)c12	–	–	–	–
O=C(NCc1nc(-c2ccccc2)no1)c1ccccc1Cl	–	–	–	–
NN1C(=O)/C(=C\c2ccco2)SC1=S	–	–	–	75
Cc1ccc(NC(=O)c2ccc(CSc3ccc(Cl)cc3)cc2)cc1	–	–	–	–
Cc1cc(Cl)ccc1NC(=O)CCC(=O)N/N=C/c1ccc(O)cc1O	–	–	–	–
CC(=O)c1ccc(NC(=O)CCS(=O)(=O)c2ccc(Cl)cc2)cc1	–	–	–	–
O=C1C(Cl)=C(Nc2cccc(C(F)(F)F)c2)C(=O)N1Cc1ccccc1	75	–	–	–
COCCNCCCOc1c(C)cccc1C(C)(C)C	–	–	–	–
Cc1cccc(C(=O)Nc2sc3c(c2C(=O)O)CCCC3)c1	70	–	–	–
CCOc1ccc(-n2c(COc3ccccc3)nnc2SCC(=O)OC)cc1	–	–	–	–
COc1cc(Nc2nccn3c(-c4cccc(C(C)=O)c4)cnc23)cc(OC)c1OC	54	–	–	–
CC(Cc1ccccc1)N=c1nc2c(ncn2C)c(N)n1C (stereo not drawn)	–	–	–	–
CCOC(=O)C(O)(c1ccc(N(CC)C(=O)c2ccccc2)cc1)C(F)(F)F (stereo not drawn)	–	–	2.6	–
CCOc1ccc(C2C(C#N)=C(N)N(c3ccc(OC)cc3)C3=C2C(=O)CCC3)cc1 (stereo not drawn)	50.2	–	–	–
CC1(C)CC(=NNC(=O)c2n[nH]c3c2CCCC3)CC(C)(C)N1	39	–	–	–
SMILES	TEAD-YAP block	GPR151 activ	FBW7 act	MITF primary
O=C(Nc1ccc(-c2nc3ccccc3o2)cc1)C1CCN(C(=O)C2CCCC2)CC1	–	–	–	51.8
CCN1C(=O)c2ccccc2S(=O)c2ccc(C(=O)N(C)C3CCCCC3)cc21 (stereo not drawn)	–	–	–	–
COc1cccc(-c2ccc3nnc(SCC(=O)N4CCN(c5ccccc5)CC4)n3n2)c1	32.8	–	–	–
CCC(=O)c1ccccc1OCCCCN1CCN(C)CC1	–	–	–	–
O=C(O)c1c2c(nc3ccccc13)-c1ccccc1C2	–	–	–	–
COc1ccc(OCC(=O)Nc2ccc3nn(-c4ccc(OC)cc4)nc3c2)cc1	–	–	–	–
COc1ccccc1N1CCN(c2nc(Nc3cccc(C)c3)c3cnn(C)c3n2)CC1	–	–	–	–
COc1ccc(-c2cn(-c3ccccc3)c3[n+]2CCS3)cc1	32.3	–	–	–
CCN(CC)c1ccc(/C=N/Nc2ccccc2[N+](=O)[O-])c(O)c1	40	–	–	–
OCCNc1nc(Nc2ccc(N3CCOCC3)cc2)nc2c1ncn2-c1ccsc1	60.3	–	–	–
CCOc1ccc(Nc2cc(C(=O)NCCCOC(C)C)c3ccccc3n2)cc1	–	–	–	–
CS(=O)(=O)C1=C(OC(c2ccccc2)c2ccccc2)C(=O)N(c2ccc(I)cc2)C1c1ccccc1 (stereo not drawn)	–	–	–	–
CCOC(=O)c1[nH]c(C)c(C(=O)Nc2ccc(C)cc2C)c1C	51	–	–	–
CC(C)N(CCNc1nc(Nc2ccc(N3CCOCC3)cc2)nc2c1ncn2-c1ccccc1)C(C)C	–	–	–	–
COc1cc(C2CC(=O)Nc3c2ccc2ccccc32)ccc1OC(=O)c1cccs1 (stereo not drawn)	–	–	–	–
COc1ccc(/C=N\n2nnc3ccccc32)cc1	85	–	–	–
Cc1occc1C(=O)Nc1nc2ccc([N+](=O)[O-])cc2s1	–	–	–	–
CC(=O)c1cccc(NC(=O)CN(c2ccccc2)S(C)(=O)=O)c1	–	–	1.9	–
CSc1ccc(CN2C[C@H](Sc3nccn3C)C[C@H]2C(=O)N(C)C)cc1	–	–	–	–
Cc1ccccc1-n1c(SCC(=O)Nc2nccs2)nnc1-c1cccnc1	61.9	–	–	–
COc1cccc(/C=N/NC(=O)c2cc(C34CC5CC(CC(C5)C3)C4)[nH]n2)c1O	40	–	–	–
COc1ccc(N2CC(C(=O)NCCc3ccccc3)CC2=O)cc1 (stereo not drawn)	–	–	–	–
O=C(CSc1nnc(NC(=O)COc2ccccc2)s1)NO	–	–	–	–
NC(=S)NNc1cccc2cccnc12	–	–	–	74!
O=C(CCn1c(=O)[nH]c2ccccc21)NCC1Cc2cc(F)cc(-c3cccnc3)c2O1 (stereo not drawn)	–	–	–	–
SMILES	TEAD-YAP block	GPR151 activ	FBW7 act	MITF primary
CCOC(=O)/C(C#N)=N/Nc1ccc2c(c1)OCCO2	–	–	–	–
CSCCC(NC(C)=O)C(=O)NCC(N)=O (stereo not drawn)	–	–	–	–
CCC(=O)N1CCCC(c2nnc(-c3ccccc3F)s2)C1 (stereo not drawn)	74	–	–	–
NNC(=O)c1n[nH]c2c1CCCC2	–	–	–	–
CCOC(=O)c1ccccc1NC(=O)CN1C(=O)C(C)N(c2ccc(C)cc2)C1=O (stereo not drawn)	46	–	–	–
CCC(=O)Nc1ccc2oc(-c3cccc(Br)c3)nc2c1	56.7	–	–	–
Cc1ncn(-c2ccc(Nc3nccc(Nc4cccc(N5CCOCC5)c4)n3)cc2)n1	63.4	–	–	–
COc1ccc(Nc2nc(N3CCCC3)nc3[nH]ncc23)cc1	47.6	–	–	–
COc1cc(OC)cc(C(=O)c2ccc(C(=O)Nc3cc(C(C)C)c(O)cc3C)cc2)c1	47	–	–	–
O=C(CN1CCCc2ccccc21)N/N=C/c1ccc(Cl)cc1	36	–	–	–
CCN=c1scc(-c2ccccc2F)n1/N=C/c1ccc2c(c1)OCCO2	51	–	–	–
O=C(N/N=C/c1ccc2ccccc2c1)c1ccc(O)cc1O	36.6	–	–	–
COc1cc(C=O)ccc1OCCc1ccccc1	32.9	–	–	–
C#CCOc1ccc2c(c1)c(C(=O)OCC)c(C)n2C	–	–	–	–
Cc1ccc(CNC(=O)CNC(=S)N(Cc2ccccc2)Cc2cccs2)cc1	–	–	2.0	–
O=c1c(CN2CCN(c3cccc(Cl)c3)CC2)coc2ccccc12	43.2	–	–	53.1
